The full ranking holds about 81,000 sequences; the median of “one-hybrid fitness for binding parS DNA” is about -0.17, and the highest 2% start at about 0.51. Only a selection was taken, and the highest values are over-represented in it overall.
B1: Caulobacter ParB omega fusion; a variant is named by its letters at X, in order, B8GW30 (parent)
chain: MESVVVGEPGMSEGRRGLGRGLSALLGEVDAAPAQAPGEQLGGSREAPIEILQRNPDQPRRTFREEDLEDLSNSIREKGVLQPILVRPSPDTAGEYQIVAGERAWRAAQRAGLKTVPIMVRELDDLAVLEIGIIENVQRADLNVLEEALSYKVLMEKFERTQENIAQTIGKSXSHVANXMRLLXLPDEVQSYLVSGELTAXHARAIAAAADPVALAKQIIEGGLSVRETEALARKAPNLSAGKSKGGRPPRVKDTDTQALESDLSSVLGLDVSIDHRGSTGTLTITYATLEQLDDLCNRLTRGI

Variants of: B1
Experiment: one-hybrid fitness for binding parS DNA (scaled: cognate 1, non-cognate 0); higher = stronger binding
Details: with parS DNA site
Procedure, shortened: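 On M9-minus-histidine containing 0.1 mM IPTG and 5 mM 3-AT, E. coli USO cells with a HIS3 reporter, site 19 bp from the promoter, grew 48 hours at 37°C to select Caulobacter ParB libraries randomised at four specificity codons. Plasmids from before and after were Illumina-sequenced, with three replicate libraries pooled and variants under 10 reads left out. Fitness is the log change in variant-to-wild-type read ratio, rescaled against cognate and non-cognate.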

| Variant | one-hybrid fitness for binding parS DNA |
| --- | --- |
| RVIF | ≤ 0.2 |
| RVIT | 0.703 |
| RVPK | ≤ 0.2 |
| RVPT | 0.529 |
| RVIQ | ≤ 0.2 |
| RVPM | ≤ 0.2 |
| CFTG | ≤ 0.2 |
| TTVP | ≤ 0.2 |
| PCIV | ≤ 0.2 |
| RNQA | 0.489 |
| RNYA | 0.467 |
| RNKA | 0.541 |
| RNNA | 0.529 |
| RNRA | 0.534 |
| RNVA | 0.312 |
| RNSA | 0.495 |
| RNWA | 0.294 |
| RNDA | 0.354 |
| CRFC | ≤ 0.2 |
| AKST | ≤ 0.2 |
| DDYL | ≤ 0.2 |
| DYFD | ≤ 0.2 |
| RYQR | ≤ 0.2 |
| QVQY | ≤ 0.2 |

| Variant | one-hybrid fitness for binding parS DNA |
| --- | --- |
| RMTI | ≤ 0.2 |
| KKRY | ≤ 0.2 |
| IVRC | ≤ 0.2 |
| DLVM | ≤ 0.2 |
| RNDM | ≤ 0.2 |
| RNDG | 0.679 |
| RNDK | ≤ 0.2 |
| RNNH | ≤ 0.2 |
| RNNG | 0.948 |
| RNNN | 0.385 |
| LLYC | ≤ 0.2 |
| DVVM | ≤ 0.2 |
| PAYG | ≤ 0.2 |
| PDSP | ≤ 0.2 |
| THIF | ≤ 0.2 |
| ESHS | ≤ 0.2 |
| VADN | ≤ 0.2 |
| RPHS | ≤ 0.2 |
| RMHS | 0.979 |
| RCHD | ≤ 0.2 |
| RKHN | 0.375 |
| RFHP | ≤ 0.2 |
| RFHS | 0.996 |
| RCHS | 0.953 |

| Variant | one-hybrid fitness for binding parS DNA |
| --- | --- |
| RKHD | ≤ 0.2 |
| RMHD | ≤ 0.2 |
| RKHS | 0.832 |
| RMHN | 0.482 |
| RFHH | ≤ 0.2 |
| SNSI | ≤ 0.2 |
| KYKR | ≤ 0.2 |
| WCAL | ≤ 0.2 |
| YGRT | ≤ 0.2 |
| RSHP | ≤ 0.2 |
| RAHS | 0.985 |
| RSHH | ≤ 0.2 |
| RSHS | 1 |
| RAHN | 0.481 |
| RAHD | ≤ 0.2 |
| WEGR | ≤ 0.2 |
| ADSS | ≤ 0.2 |
| ALSE | ≤ 0.2 |
| KLGY | ≤ 0.2 |
| RVAH | 0.225 |
| RVAN | 0.452 |
| RVFS | 1.03 |
| RVFN | 0.399 |
| RVAS | 1.01 |

| Variant | one-hybrid fitness for binding parS DNA |
| --- | --- |
| RVFD | ≤ 0.2 |
| PPTK | ≤ 0.2 |
| IPLI | ≤ 0.2 |
| QGDC | ≤ 0.2 |
| PYSF | ≤ 0.2 |
| RMVW | 0.23 |
| RMKW | 0.694 |
| RCKW | 0.367 |
| RMRW | 0.586 |
| RMDW | ≤ 0.2 |
| RMYW | 0.216 |
| MALS | ≤ 0.2 |
| IADM | ≤ 0.2 |
| HDPK | ≤ 0.2 |
| FDHR | ≤ 0.2 |
| TTAR | ≤ 0.2 |
| QWPT | ≤ 0.2 |
| QFYR | ≤ 0.2 |
| VGKG | ≤ 0.2 |
| ATYA | ≤ 0.2 |
| RTYA | 0.606 |
| NTRA | ≤ 0.2 |
| DTRA | ≤ 0.2 |
| DTYA | ≤ 0.2 |

| Variant | one-hybrid fitness for binding parS DNA |
| --- | --- |
| RTRA | 0.794 |
| NWKG | ≤ 0.2 |
| RVDE | ≤ 0.2 |
| TNYG | ≤ 0.2 |
| PHTE | ≤ 0.2 |
| MVER | ≤ 0.2 |
| GAIS | ≤ 0.2 |
| VHEV | ≤ 0.2 |
| RPYG | ≤ 0.2 |
| RERG | 0.388 |
| RPRG | ≤ 0.2 |
| RSRR | ≤ 0.2 |
| RDRG | ≤ 0.2 |
| RCRG | 0.927 |
| RDYG | ≤ 0.2 |
| RSRG | 0.965 |
| RCYG | 1.04 |
| EMQT | ≤ 0.2 |
| RTTM | 0.316 |
| HGTT | ≤ 0.2 |
| LGRI | ≤ 0.2 |
| DCMT | ≤ 0.2 |
| VQTR | ≤ 0.2 |
| RYGK | ≤ 0.2 |

| Variant | one-hybrid fitness for binding parS DNA |
| --- | --- |
| RYCT | 0.852 |
| RYWP | ≤ 0.2 |
| RYYT | 0.876 |
| RYGY | 0.42 |
| RYCQ | ≤ 0.2 |
| RYYK | ≤ 0.2 |
| RYYF | 0.22 |
| RYWT | 0.787 |
| RYGT | 0.853 |
| RYCK | ≤ 0.2 |
| RYWD | ≤ 0.2 |
| TIPF | ≤ 0.2 |
| GWDS | ≤ 0.2 |
| DNAI | ≤ 0.2 |
| LTPR | ≤ 0.2 |
| DAHI | ≤ 0.2 |
| KFDS | ≤ 0.2 |
| TQIL | ≤ 0.2 |
| VNDP | 0.246 |
| RYLP | ≤ 0.2 |
| RYLN | 0.396 |
| RYNE | ≤ 0.2 |
| RYNT | 0.819 |
| RYST | 0.862 |

| Variant | one-hybrid fitness for binding parS DNA |
| --- | --- |
| RYRT | 0.737 |
| RYRF | ≤ 0.2 |
| RYNQ | ≤ 0.2 |
| RYSM | 0.302 |
| RYLT | 0.911 |
| RYSQ | ≤ 0.2 |
| RYRQ | ≤ 0.2 |
| DRTC | ≤ 0.2 |
| SSMT | ≤ 0.2 |
| KHMR | ≤ 0.2 |
| VHNS | ≤ 0.2 |
| QCGM | ≤ 0.2 |
| MVQC | ≤ 0.2 |
| PQQE | ≤ 0.2 |
| MRLA | ≤ 0.2 |
| PVER | ≤ 0.2 |
| RYHT | 0.889 |
| RYQQ | ≤ 0.2 |
| RYDR | ≤ 0.2 |
| RYHH | 0.213 |
| RYDT | 0.79 |
| RYHP | ≤ 0.2 |
| RYQY | 0.422 |
| RYQT | 0.853 |

| Variant | one-hybrid fitness for binding parS DNA |
| --- | --- |
| RYDF | ≤ 0.2 |
| VVQF | ≤ 0.2 |
| QNYM | ≤ 0.2 |
| DLKH | ≤ 0.2 |
| LLYM | ≤ 0.2 |
| LLNS | ≤ 0.2 |
| QAGT | ≤ 0.2 |
| RTIT | 0.813 |
| RTID | 0.203 |
| RTPY | 0.221 |
| RTPD | ≤ 0.2 |
| RTIN | 0.355 |
| RTPT | 0.558 |
| PDAC | ≤ 0.2 |
| RCWY | 0.513 |
| RAWY | 0.512 |
| RTWY | 0.521 |
| RSWY | 0.422 |
| RPWY | ≤ 0.2 |
| IEES | ≤ 0.2 |
| IWRM | ≤ 0.2 |
| RRIW | ≤ 0.2 |
| VLVG | ≤ 0.2 |
| RWHC | 0.733 |

| Variant | one-hybrid fitness for binding parS DNA |
| --- | --- |
| RWLM | ≤ 0.2 |
| RWPC | 0.337 |
| RWHY | 0.275 |
| RWLK | ≤ 0.2 |
| RWIC | 0.521 |
| RWHQ | ≤ 0.2 |
| RWGN | ≤ 0.2 |
| RWGK | ≤ 0.2 |
| RWIN | ≤ 0.2 |
| RWGC | 0.61 |
| RWLC | 0.658 |
| CKVC | ≤ 0.2 |
| IMHG | ≤ 0.2 |
| QMQR | ≤ 0.2 |
| ATLN | ≤ 0.2 |
| RPRL | ≤ 0.2 |
| ASCK | ≤ 0.2 |
| TRPS | ≤ 0.2 |
| GPIF | ≤ 0.2 |
| WAKY | ≤ 0.2 |
| RWSK | ≤ 0.2 |
| RWCK | ≤ 0.2 |
| RWQQ | ≤ 0.2 |
| RWRD | ≤ 0.2 |

| Variant | one-hybrid fitness for binding parS DNA |
| --- | --- |
| RWQC | 0.73 |
| RWRH | 0.223 |
| RWSC | 0.788 |
| RWCC | 0.636 |
| RWCD | ≤ 0.2 |
| RWRC | 0.895 |
| RWQR | ≤ 0.2 |
| RWSY | 0.338 |
| ADHG | ≤ 0.2 |
| DYYC | ≤ 0.2 |
| LWRS | ≤ 0.2 |
| VTPY | ≤ 0.2 |
| PYRW | ≤ 0.2 |
| MYTG | ≤ 0.2 |
| RWYP | ≤ 0.2 |
| RWWC | 0.521 |
| RWWM | ≤ 0.2 |
| NWWC | ≤ 0.2 |
| RWYD | ≤ 0.2 |
| RWYC | 0.662 |
| GTFW | ≤ 0.2 |
| SPEV | ≤ 0.2 |
| GWNS | ≤ 0.2 |
| RHNN | 0.386 |

| Variant | one-hybrid fitness for binding parS DNA |
| --- | --- |
| RHDC | 0.878 |
| RHSD | ≤ 0.2 |
| RHNC | 0.871 |
| RHDM | 0.254 |
| RHSH | ≤ 0.2 |
| RHSC | 0.924 |
| RHRQ | ≤ 0.2 |
| RHRR | ≤ 0.2 |
| RHNP | ≤ 0.2 |
| RHDY | 0.397 |
| RHRC | 0.879 |
| GRGR | ≤ 0.2 |
| PQPN | ≤ 0.2 |
| DESG | ≤ 0.2 |
| ATAA | ≤ 0.2 |
| TIDL | ≤ 0.2 |
| FQIS | ≤ 0.2 |
| YIVC | ≤ 0.2 |
| CDYG | ≤ 0.2 |
| TKDN | ≤ 0.2 |
| ASNP | ≤ 0.2 |
| RHYC | 0.92 |
| RHHC | 0.934 |
| RHLC | 0.928 |

| Variant | one-hybrid fitness for binding parS DNA |
| --- | --- |
| RHYR | ≤ 0.2 |
| RHHY | 0.4 |
| RHCF | ≤ 0.2 |
| RHCY | 0.371 |
| RHLK | ≤ 0.2 |
| RHCC | 0.869 |
| RHHM | 0.266 |
| RHLY | 0.428 |
| RHYF | 0.211 |
| WTHL | ≤ 0.2 |
| QEVD | ≤ 0.2 |
| DTTH | ≤ 0.2 |
| VQAA | ≤ 0.2 |
| DVLS | ≤ 0.2 |
| THPF | ≤ 0.2 |
| RYAQ | ≤ 0.2 |
| RYAG | 0.982 |
| RYAY | 0.425 |
| RYFY | 0.43 |
| RYFG | 0.932 |
| RYFM | 0.264 |
| VACC | ≤ 0.2 |
| TPLH | ≤ 0.2 |
| GCSG | ≤ 0.2 |

| Variant | one-hybrid fitness for binding parS DNA |
| --- | --- |
| IIPI | ≤ 0.2 |
| PYAK | ≤ 0.2 |
| IRPT | ≤ 0.2 |
| RQEQ | 0.223 |
| RQEK | ≤ 0.2 |
| RQEP | ≤ 0.2 |
| RQED | ≤ 0.2 |
| RQEH | 0.281 |
| RQEM | 0.255 |
| RQES | 0.962 |
| RQEN | 0.379 |
| RQET | 0.719 |
| RQER | ≤ 0.2 |
| RQEG | 0.89 |
| RQEC | 0.829 |
| KSGF | ≤ 0.2 |
| HSSQ | ≤ 0.2 |
| MISR | ≤ 0.2 |

Reference: a collection of fitness landscapes (doi:10.1016/j.celrep.2020.107928)
